Compound activity: PubChem, National Center for Advancing Translational Sciences (NCATS)
PNC inhibitor = High Content Assay for Compounds that inhibit the Assembly of the Perinucleolar Compartment; AID 2417, 2010; activity change (PNC), negative = inhibition, % at 10 µM; 140,000 compounds, 3.1% hits; PC3M PTB-GFP, PNC prevalence imaging, 16 h; hits give low values;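 active = readout at or below -70, meaning at least 70% loss of cells showing the perinucleolar compartment, a nuclear body marking cancer cells; inconclusive = readout between -30 and a set limit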;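 also: plate controls were DMSO wells for no effect and camptothecin positive control wells for full effect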
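PC3M cells stably expressing PTB-GFP, 750–1000 cells/well, treated 16 h at 37 °C with compound (23 nl of library stock), in duplicate. After paraformaldehyde fixation and Hoechst stain, imaged at 20x; PNC prevalence scored by image analysis.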
HPGD block = qHTS Assay for Inhibitors of HPGD (15-Hydroxyprostaglandin Dehydrogenase). purified HPGD, NADH fluorescence kinetic, PGE2 substrate. 150,000 compounds, 4.3% hits. 15-hydroxyprostaglandin dehydrogenase [NAD(+)] (Homo sapiens), P15428. Potency, µM, inactives show at the highest dose activity change, negative = inhibition, actives largely listed as inhibitors; also: potency is read from the fitted curve at half-maximal effect
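NADH formation kinetics: reaction with 30 uM PGE2 and 1 mM NAD+ (final), 20 nM enzyme, Tris-HCl pH 8 with Tween 20, after 15 min compound preincubation at room temperature. Fluorescence change, last versus first of five reads.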
IMPase Li inh = qHTS Assay for Identifying the Cell-Membrane Permeable IMPase Inhibitors: Potentiation with Lithium. CHO-M1 cells, IP1 TR-FRET (IP-One), carbachol + lithium. Potency, µM (titrated, usually from 59.4 µM), without a hit: top-dose activity, negative = IMPase inhibition, most hits filed as inhibitors. 210,000 compounds, 0.35% hits. AID 1457, 2008; active = well fitted inhibition curve with a large enough effect; inconclusive = small, poorly fitted or top-dose-only effect; inactive = no such curve, though single readings can be large or run the other way;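 also: IP1 builds up when IMPase is blocked and the TR-FRET signal falls; potency is read from the fitted curve at half-maximal effect; plate controls were basal vehicle for no effect and high inhibitor control for full effect; nearly all actives have a fitted effect of over 50% in size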
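Lithium-sensitised IP1 accumulation assay; M1-expressing CHO cells treated 30 min at 37C with compound. Competitive antibody detection by time-resolved FRET followed a 10 min room-temperature lysis step.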
ALDH1A1 inh = qHTS Assay for Inhibitors of Aldehyde Dehydrogenase 1 (ALDH1A1); Potency, µM (series often up to 75.3 µM), for the others: at the top dose activity, negative = inhibition, most hits filed as inhibitors; AID 1030, 2008; Purified ALDH1A1, NADH fluorescence, propionaldehyde substrate; 220,000 compounds, 7.3% hits;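 also: potency is read from the fitted curve at half-maximal effect; plate controls were no enzyme wells and a reference inhibitor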
Target sequence (P00352 whole entry, looked up): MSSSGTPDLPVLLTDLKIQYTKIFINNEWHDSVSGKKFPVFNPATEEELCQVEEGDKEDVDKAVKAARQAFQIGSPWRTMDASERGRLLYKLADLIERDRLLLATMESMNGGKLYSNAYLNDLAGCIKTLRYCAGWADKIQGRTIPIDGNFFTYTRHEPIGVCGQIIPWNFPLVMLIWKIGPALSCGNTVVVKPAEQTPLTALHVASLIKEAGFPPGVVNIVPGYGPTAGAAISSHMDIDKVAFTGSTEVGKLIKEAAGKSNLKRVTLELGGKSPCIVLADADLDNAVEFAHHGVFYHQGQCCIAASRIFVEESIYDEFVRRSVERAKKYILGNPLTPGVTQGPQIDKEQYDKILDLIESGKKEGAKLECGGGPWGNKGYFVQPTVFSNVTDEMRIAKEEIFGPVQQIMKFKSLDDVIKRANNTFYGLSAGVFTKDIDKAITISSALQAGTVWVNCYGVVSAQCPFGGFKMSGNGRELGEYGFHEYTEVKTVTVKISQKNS
IMPase inh = qHTS Assay for Identifying the Cell-Membrane Permeable IMPase Inhibitors; Inositol monophosphatase 1 (Rattus norvegicus), P97697; CHO-M1 cells, IP1 accumulation, HTRF TR-FRET ratio; inhibition (IP1 accumulation), % at 46.1 µM; 120,000 tested, under 10 active; AID 901, 2007; active = well fitted curve in the direction sought with a large enough effect in the signal ratio, not every such curve was filed as active; inconclusive = small, poorly fitted or top-dose-only effect, or a change in a side signal; inactive = no such curve, though single readings can be large or run the other way; the % refers to the signal ratio;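 also: cells stimulated with carbachol in lithium chloride buffer; plate controls were DMSO basal wells for no effect and reference inhibitor wells for full effect; higher means more IMPase inhibition seen as more IP1 and lower FRET ratio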
Target sequence (P97697 whole entry, looked up): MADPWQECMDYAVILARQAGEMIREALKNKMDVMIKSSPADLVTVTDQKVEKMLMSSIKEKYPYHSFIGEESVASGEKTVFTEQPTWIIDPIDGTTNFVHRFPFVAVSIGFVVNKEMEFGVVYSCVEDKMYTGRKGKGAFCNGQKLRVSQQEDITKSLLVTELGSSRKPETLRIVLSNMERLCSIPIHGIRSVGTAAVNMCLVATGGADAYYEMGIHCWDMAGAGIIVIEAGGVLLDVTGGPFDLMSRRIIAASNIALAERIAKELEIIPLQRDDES
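Elevated IP1 in lysates lowers TR-FRET signal (665/620 ratio and 620 channel reported). Cells were CHO-M1, given carbachol (50 uM as added) plus 50mM LiCl, pH 7.4, 30 min, 37C; compounds titrated up to 46 uM; AC50 by Hill equation.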
The depositor's hits bear a star; ? = inconclusive; / = not tested or not shown; [ ] = dose if it differs, or a comment. This is a sample that favours compounds with a hit; in the whole collection about 11% have one here. Unless noted, calls follow the shape of the dose curve; as a rule, active = well fitted inhibition curve with a large enough effect (not every such curve was filed as active); inconclusive = small, poorly fitted or top-dose-only effect, or another doubt; inactive = no such curve, though single readings can be large or run the other way. Unless noted, % is scaled to controls: 0 for no effect and ±100 for the full control effect.

SMILES	PNC inhibitor	HPGD block	IMPase Li inh	ALDH1A1 inh	IMPase inh
Cc1cccc(NC(=O)Cn2c(O)c(N=NC(=O)c3ccccc3O)c3ccccc32)c1	-12.5	-6.7%	11.3%	12.6µM*	/
C=CCN=c1scc(-c2ccc(F)cc2)n1/N=C/c1ccccn1	?	-3.0%	8.7%	-9.3%	25.3
CCOC(=O)c1[nH]c2c(c1C)C(=O)CC(c1ccc(OCC)c(OC)c1)C2 (centres undefined)	-5.8	-3.0%	23.9%[38.3 µM]	-0.1%	5.3
CC(OC(=O)c1oc2ccccc2c1COc1ccccc1)C(N)=O (centres undefined)	/	/	9.5%	2.24µM*	/
CCCCc1cc(=O)oc2cc(C)cc(O)c12	62.1	-12.0%	10.8%[38.3 µM]	8.91µM*	5.1
COC(=O)[C@@]1(Cc2ccc(OC)cc2)[C@H]2c3cc(C(=O)N(C)C)n(CCO)c3C[C@H]2CN1C(=O)c1ccccc1	/	-6.7%	-2.5%	-7.3%	/
CCN(CC)S(=O)(=O)c1ccc(C(=O)NCCN2C(=O)S/C(=C\c3cccnc3)C2=O)cc1	/	/	12.3%	?	/
CC(=O)O[C@@H]1[C@H]([N+]2(C)CCCCC2)C[C@@H]2[C@@H]3CC[C@@H]4C[C@@H](OC(C)=O)[C@H]([N+]5(C)CCCCC5)C[C@@]4(C)[C@H]3CC[C@]21C	/	/	/	/	12.7
CCOC(=O)c1nnn(CC(=O)Nc2ccccc2OC)c1C(=O)OCC	-113.4*	6.7%	8.3%[38.3 µM]	11.6%	-9.4
CC1CN(C(=O)c2c(Br)cnn2C)CC(C)O1 (centres undefined)	-1.9	-3.0%	0.4%	-1.4%	/
COc1ccc(NS(=O)(=O)c2cccc(C(=O)N/N=C(\C)c3ccncc3)c2)cc1	-91.3*	-16.1%	7.8%	?	/
COc1ccccc1NC(=O)c1c(C)oc2c1CCCC2	-114.1*	-21.7%	24.2%	?	-6.5
Cc1cc(C(C)(C)C)c(OCCCN2CCOCC2)c(C(C)(C)C)c1	/	-8.5%	0.9%	0.1%[13.5 µM]	/
O=C(NCC1CCCO1)C(=Cc1cccc([N+](=O)[O-])c1)C(=O)NCC1CCCO1 (centres undefined)	-21.1	-11.7%	-10.6%	-1.7%	/
Cn1/c(=N/N=C/c2ccc(N3CCOCC3)cc2)sc2ccccc21	/	/	-4.0%	?	/
CCCOC(=O)c1ccc(Oc2c(-c3ccc(OCC)cc3O)n[nH]c2C)cc1	?	?	40.5%[38.3 µM]	?	15.8
CN1CCN(NC(=O)CN2C(=O)/C(=C/c3ccccc3Cl)SC2=S)CC1	-9.9	12.6µM*	2.9%	?	6.4
COC(=O)c1ccccc1NC(=S)NC(=O)c1ccc2ccccc2c1	15.0	-14.2%	6.0%	?	/
Cc1ccccc1-c1cc(-c2ccccc2O)n[nH]1	4.3	?	44.0%[38.3 µM]	10.3%	5.7
Cn1cc([N+](=O)[O-])c(C(=O)Nc2cc(Oc3ccccc3)cc([N+](=O)[O-])c2)n1	-125.2*	-23.9%	-5.3%	?	/
CCn1cc(C(=O)NCCCOC)c2cc(OC)c(OC)cc2c1=O	-10.4	-19.3%	-7.9%[38.3 µM]	3.6%	0.2
Cn1c(=O)c2c(nc(Sc3n[nH]c(N)n3)n2Cc2ccccc2Cl)n(C)c1=O	51.1	?	1.1%[38.3 µM]	?	-6.6
N#CNC(N)=Nc1ccc(Cl)cc1	/	-18.4%	2.5%	?	/
CCOC(=O)C1=C(Nc2ccc(Cl)cc2)OCC1=O	/	/	/	-3.9%	/
O=C(CCCC(=O)OCC(=O)c1cccs1)Nc1ccc(Oc2ccccc2)cc1	13.5	-26.2%	-11.2%[38.3 µM]	?	-1.4
SMILES	PNC inhibitor	HPGD block	IMPase Li inh	ALDH1A1 inh	IMPase inh
COC(=O)[C@@H]1C[C@H]1[C@@H](NS(=O)(=O)c1ccc2ccccc2c1)c1ccccc1	/	-9.0%	13.2%	3.8%	/
COC(C)=O	/	-2.1%	-0.1%	?	/
CC1=C(C(=O)OCC2CCCO2)C(c2cccc(O)c2)NC(=O)N1 (centres undefined)	6.5	3.0%	-3.3%[38.3 µM]	-3.9%	-5.6
O=C(O)C(S)[C@@H](S)C(=O)O (some centres undefined)	/	4.47µM*	10.8%	3.55µM*	/
CCOc1ccc(-c2c(=O)n(OCc3ccc([N+](=O)[O-])cc3)c3ccccc3[n+]2[O-])cc1	42.1	-18.5%	10.8%	20µM*	-1.4
S=C(Nc1ccccc1Cl)NC1CCN(Cc2ccccc2)CC1	?	-7.5%	-1.2%	?	-11.4
O=C(c1cc(Br)ccc1O)c1cc(Br)ccc1O	/	2.82µM*	9.1%	-2.0%[13.5 µM]	/
CCN=C1SC(CC(=O)NCCc2ccc(OC)cc2)C(=O)N1CC (centres undefined)	7.6	-15.1%	26.5%[38.3 µM]	-3.7%	5.8
COc1ccccc1N1CCN(C[C@@H](C(=O)NC(C)(C)C)c2ccccc2)CC1	/	-11.2%	31.9%	25.1µM*	4.8
C=C(C)OC(C)=O	/	-7.3%	7.2%	-7.2%	/
COc1ccc(NC(=O)N2CCCC3(CCN(C(=O)c4csnn4)CC3)C2)cc1	/	-2.3%	4.9%	-2.5%	/
O=C(/C=C/c1ccc(Cl)cc1)c1cccnc1	-0.6	-12.9%	2.5%[38.3 µM]	-11.8%	7.5
COc1ccc(C(N)=S)c(OC)c1	-1.4	39.8µM*	3.7%	12.6µM*	/
COc1cc2[nH]c(=S)nc(NCCCOC(C)C)c2cc1OC	9.9	17.8µM*	-8.8%[38.3 µM]	?	6.8
O=C(NNc1ccc(O)cc1)c1ccc(Br)cc1	/	/	4.7%	7.08µM*	/
CCCCNC(=S)Nc1cccc(C(C)=O)c1	?	31.6µM*	4.2%	5.1%	/
CC1(C)C(=O)C(c2ccccc2)=C2CN3C(=O)N(CCc4ccccc4)C(=O)C3(Cc3ccccc3)C=C21 (centres undefined)	/	-16.6%	5.5%	-29.3%	/
O=C(Nc1ccc2oc(-c3cccnc3)nc2c1)c1ccc(Br)cc1	/	/	/	/	2.0
CCOC(=O)c1ccc(NC(=O)CSc2nc3cccnc3n2C)cc1	-24.2	-15.6%	16.9%	?	16.7
O=C(O)COc1ccc(Br)cc1/C=N/O	-10.3	-14.1%	-8.3%[38.3 µM]	3.1%	-10.7
O=c1cc(O)n(-c2ccccc2)c(=S)[nH]1	-100.0*	-12.4%	1.1%	?	-3.1
CCOC(=O)N1CCN(C(=O)c2ccc3nc(N4CCC(C)CC4)sc3c2)CC1	31.1	?	-3.8%[38.3 µM]	?	1.7
CN1/C(=C\C=C(/C#N)C(=O)Nc2ccccc2F)C(C)(C)c2ccccc21	-83.0*	-8.0%	-4.2%	-4.9%	/
CN1CCN(C(=S)NC(CC(=O)c2ccccc2)c2ccccc2)CC1 (centres undefined)	/	/	/	-13.3%	/
